# Source: PubChem (National Center for Advancing Translational Sciences (NCATS))
# IkB sig inh – inhibitors of IkB signaling in ABC-DLBCL cells; ABC-DLBCL IkBa-CBG/CBR dual luciferase ratio, 4 h; response scale: scaled: untreated 0%, proteasome inhibitor 100%; hit rate 0.04% among 110,000; Potency, µM (doses to about 57.1 µM), inactives show top-dose IkBa stabilization activation; AID 445; active = well fitted curve in the direction sought with a large enough effect in the signal ratio, not every such curve was filed as active; inconclusive = small, poorly fitted or top-dose-only effect, or a change in a side signal; the % refers to the signal ratio;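 also: potency is read from the fitted curve at half-maximal effect; the direction sought is a rising ratio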
#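 Luminescence ratio of IκBα-fused green versus native red beetle luciferase in OCI-Ly3 cells, 4 h post-doxycycline with compound; red signal alone, scaled from basal (0%) to zero light (-100%), flagged nonspecific or cytotoxic effects.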
# p53ts 32C kill – cytotoxicity in p53ts cells at permissive temperature. Potency, µM (series often up to 46.1 µM), for inactives: top-dose activity change, negative = cytotoxicity, usual class: cytotoxic. AID 924. H1299-p53A138V at 32C, ATP luminescence viability, 24 h. hit rate 0.93% among 130,000;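 also: potency is read from the fitted curve at half-maximal effect; 0% = DMSO and -100% = full killing by reference compound; nearly all actives have a fitted effect of over 55% in size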
#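 ATP-content luminescence (ATPlite) read-out after 24 h compound exposure at 32C in H1299-p53A138V cells (600/well). Tested up to 46 uM. Normalized to DMSO (0%) and 100 uM tamoxifen (100% killing); Hill-fit AC50.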
# FLuc inh – blocks Photinus pyralis firefly luciferase activity; P08659; hit rate 2.2% among 72,000; Potency, µM (top dose mostly 57.1 µM), without a hit: at the top dose activity change, negative = inhibition, hits mostly inhibitors; purified firefly luciferase, luminescence, 8 min; also: potency is read from the fitted curve at half-maximal effect; % is scaled to controls: 0 for no effect and ±100 for the full control effect; nearly all actives have a fitted effect of over 40% in size
# Target sequence (P08659 whole entry, looked up): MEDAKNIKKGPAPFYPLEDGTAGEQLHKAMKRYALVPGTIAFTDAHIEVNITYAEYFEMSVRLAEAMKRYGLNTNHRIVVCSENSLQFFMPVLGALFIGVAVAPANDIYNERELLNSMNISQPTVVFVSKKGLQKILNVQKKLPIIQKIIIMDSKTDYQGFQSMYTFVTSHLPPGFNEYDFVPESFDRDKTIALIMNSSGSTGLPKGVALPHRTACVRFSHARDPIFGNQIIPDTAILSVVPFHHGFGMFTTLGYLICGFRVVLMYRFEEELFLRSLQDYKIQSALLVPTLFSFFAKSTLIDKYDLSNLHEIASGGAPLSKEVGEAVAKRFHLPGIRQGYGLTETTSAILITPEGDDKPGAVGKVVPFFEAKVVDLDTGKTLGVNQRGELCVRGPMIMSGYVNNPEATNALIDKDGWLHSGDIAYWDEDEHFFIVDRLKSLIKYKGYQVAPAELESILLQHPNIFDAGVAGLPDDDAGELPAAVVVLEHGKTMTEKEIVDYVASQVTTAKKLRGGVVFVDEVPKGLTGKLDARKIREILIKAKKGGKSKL
#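 Inhibition of light generation by firefly luciferase from ATP and luciferin was profiled with concentration-response curves per sample, ATP held at 10 uM within the enzyme's linear range. Plates were read by luminescence after an 8-minute ambient incubation.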
# p53ts 39C tox – kills p53ts cells at the nonpermissive temperature; H1299-p53A138V viability at 39C, ATP luminescence, 24 h; Potency, µM (highest dose often 46.1 µM), inactives show at the top dose activity change, negative = cell killing, most hits filed as cytotoxic; hit rate 1.5% among 130,000; also: potency is read from the fitted curve at half-maximal effect; % is scaled to controls: 0 for no effect and ±100 for the full control effect; nearly all actives have a fitted effect of over 55% in size
# IMPase cell inh – IMPase inhibition in cells | CHO-M1 cells, IP1 accumulation, HTRF TR-FRET ratio | P97697 | inhibition (IP1 accumulation), % at 46.1 µM | 120,000 tested, under 10 active | AID 901; active = well fitted curve in the direction sought with a large enough effect in the signal ratio, not every such curve was filed as active; inconclusive = small, poorly fitted or top-dose-only effect, or a change in a side signal; inactive = no such curve, though single readings can be large or run the other way; the % refers to the signal ratio;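 also: cells stimulated with carbachol in lithium chloride buffer; plate controls were DMSO basal wells for no effect and reference inhibitor wells for full effect; higher means more IMPase inhibition seen as more IP1 and lower FRET ratio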
#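 CHO-M1 cells (CHO stably expressing M1 receptor), compound up to 46 uM final, stimulated with carbachol (50 uM as added) in buffer with 50mM LiCl, pH 7.4, 30 min at 37C. Cytosolic IP1 read by TR-FRET; AC50 from Hill fits.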
# Peg3 imprint – induces erasure of genomic imprints in mouse ES cells. mouse ES Peg3-LacZ reporter, beta-gal luminescence, 40 h. Potency, µM (top dose mostly 60.7 µM), inactives show top-dose activity change, positive = activation, usual class: activators. hit rate 0.02% among 110,000. AID 1948; also: potency is read from the fitted curve at half-maximal effect
#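 Imprint erasure is scored as LacZ activity from the silenced maternal Peg3 allele in feeder-free female ES cells cultured 40 h with LIF. Luminescence is normalized to in-plate negative controls and fitted to the Hill equation.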
# The depositor's hits bear a star; ? = inconclusive; nt = not tested or not shown; [ ] = dose if it differs, or a comment. The sample as a whole holds a higher share of hits than the screen did. Unless noted, calls follow the shape of the dose curve; as a rule, active = well fitted curve in the direction sought with a large enough effect; inconclusive = small, poorly fitted or top-dose-only effect, or another doubt; inactive = no such curve, though single readings can be large; an effect the other way counts as inactive or inconclusive.
SMILES,IkB sig inh,p53ts 32C kill,FLuc inh,p53ts 39C tox,IMPase cell inh,Peg3 imprint
Fc1cccc(CSc2nc3ccncc3[nH]2)c1,-3.6%,5.01µM*,-27.5%,10µM*,nt,-20.4%
C/C(=C\C(=O)c1ccccc1)Nc1ccc(O)cc1,nt,nt,nt,nt,7.9,nt
O=C(Nc1cccc(Cl)c1)N1CCN(Cc2ccccc2)CC1,-1.8%,-11.9%,15.8µM*,-15.2%,?,-51.8%
COc1ccc(CNC(=O)CN2C(=O)CSc3ccc(S(=O)(=O)N4CCC(C)CC4)cc32)cc1,?,4.8%,nt,3.8%,nt,-12.6%[10.9 µM]
O=C(Nc1ccc(N2CCN(C(=O)c3ccco3)CC2)c(Cl)c1)c1cc2ccccc2o1,-9.1%,12.6µM*,-3.5%,?,20.8,-35.6%
COc1ccc(NC(=O)c2cc3ccccc3o2)cc1,?,15.8µM*,6.31µM*,15.8µM*,18.8,-40.7%
Cc1ccc(Nc2c(-c3c[nH]c4ccccc34)nc3cc(C)ccn23)cc1,?,-19.4%,nt,?,nt,2.8%[10.9 µM]
CC(=O)c1ccc(NC(=O)c2ccn[nH]2)cc1,1.3%,12.6µM*,25.1µM*,10µM*,-1.8,-76.7%
O=C(NCc1ccccc1Cl)c1ccc(Nc2nc3ccccc3n3nnnc23)cc1,?,-2.7%,nt,-2.1%,?,-5.2%[10.9 µM]
Cn1c(/N=C/c2c[nH]c3ccccc23)nc2ccccc21,6.8%,4.9%,0.631µM*,12.3%,6.5,-11.5%
Cc1cccc(N2CCN(C(=O)C3CCN(C(=O)c4cc5sccc5n4C)CC3)CC2C)c1 (stereo unspecified),?,-11.4%,nt,12.6µM*,nt,23.2%[10.9 µM]
CCOc1ccc(NC(=O)Cn2c(=O)n(-c3ccccc3)c(=O)c3ccc(C(=O)NCc4ccc5c(c4)OCO5)cc32)cc1,5.0%,?,nt,12.6µM*,nt,-4.6%[10.9 µM]
CN1CCN(c2ncc3nc(-c4ccc(Cl)cc4)c(=O)n(Cc4ccc(F)cc4)c3n2)CC1,-1.9%[11.4 µM],-9.7%,-1.5%[11.4 µM],-16.0%,nt,-23.0%
CC(C)Oc1ccc(C(=O)Nc2nnc(SCC(=O)N3CCOCC3)s2)cc1,nt,0.631µM*,nt,0.501µM*,-5.8,nt
COc1ccc2oc(=O)c(C(=O)Nc3cccc(C(=O)O)c3)cc2c1,?,7.94µM*,nt,5.01µM*,-1.6,-89.3%[10.9 µM]
CN1[C@@H]2CC(OC(=O)[C@@H](CO)c3ccccc3)C[C@@H]1[C@H]1O[C@H]12 (stereo partly specified),-2.0%[11.4 µM],nt,-0.3%[11.4 µM],nt,nt,1.1%[10.9 µM]
Nc1nnc(-c2cccnc2)s1,0.4%,4.8%,0.8%,-1.4%,-5.9,-4.7%
CN(C)c1ccc(-c2cc(NCc3cccnc3)ncn2)cc1,-0.2%[11.4 µM],?,-16.2%[2.29 µM],7.94µM*,nt,-41.2%
COc1ccc(CNC(=O)c2cnn(-c3ccc(C)cc3)c2-n2cccc2)cc1OC,1.6%,11.8%,nt,-1.2%,nt,-19.1%[10.9 µM]
CCCCCc1nn2cc(-c3ccccc3)nc2s1,?,?,nt,10µM*,nt,-40.0%[10.9 µM]
COc1ccc(-n2ncc3c(NCc4ccco4)ncnc32)cc1,nt,?,nt,-19.8%,3.1,nt
c1cc2c(cc1Nc1nc(-c3ccc4c(c3)OCO4)cs1)OCCO2,?,-18.6%,12.6µM*,-16.7%,-16.2,-10.1%
CCOc1cccc2cc(-c3cn4cc(C)ccc4n3)c(=O)oc12,2.8%,?,0.159µM*,?,2.7,-13.5%
COCCn1c(COc2ccc(C)cc2)nc2ccccc21,0.3%,?,12.6µM*,?,6.9,-29.1%
COc1ccc(C(=O)Nc2nnc(-c3ccccc3)o2)cc1OC,?,-9.8%,-0.5%,-25.4%,3.5,-15.4%
COC(=O)C1C(=O)c2c([nH]c(C(=O)OCCOC(C)C)c2C)CC1C (stereo unspecified),nt,nt,nt,nt,2.6,nt
CCN1c2ccccc2-c2nc(SCC(=O)Nc3cc(F)ccc3F)ncc2S1(=O)=O,-1.6%,-3.9%,nt,5.9%,nt,-17.3%[10.9 µM]
Cc1cccc(-n2ncc3c(N4CCCC(C)C4)ncnc32)c1 (stereo unspecified),?,3.98µM*,nt,2.51µM*,nt,-40.1%[10.9 µM]
COc1cc(OC)cc(C(=O)Nc2cc(-c3nc4ccccc4s3)ccc2OC)c1,2.4%,-9.7%,nt,-4.9%,nt,5.5%[10.9 µM]
